Here are results for 38 molecules from PubChem BioAssay (NCI).

Where “and” joins values, the source holds several entries; their conditions need not be identical. Identical values can stand only once. Compounds without any hit were thinned out: in the full panel of roughly 83,000, 20% have a hit.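 Values shown are percent growth following 48 h exposure of cells in 96-well plates to a single concentration of compound; below 10 was considered active.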 Calls of active or inactive are those of the source.

In the first experiment the test system is UO-31 renal. Nature of the experiment: NCI-60 one-dose screen, 48 h (100 = growth as untreated, 0 = no growth, -100 = all killed). The following applies: 1 µM. Here is the method:
Growth inhibition of the UO-31 human tumor cell line is measured as a screen for anti-cancer activity. Cells are grown in 96 well plates and exposed to the test compound for 48 hours. Compounds are tested at a single concentration, which is 10^-5 M for most compounds. The reported endpoint is percent growth (GI% or GIPRCNT), where numbers from 0 - 100% represent growth inhibition, and numbers from -100% - 0 represent cell death. For example, a value of 40 represents 60% growth inhibition. A value of 0 means no net growth occurred over the course of the experiment. A value of -40 indicates 40% of cells at the beginning of the experiment died by the end of the experiment. A value of -100 means all cells are dead at the end of the experiment.
NCI-60 Human Tumor Cell Lines Screen was performed using the standard one-dose NCI protocol, which is described in more detail at https://dtp.cancer.gov/discovery_development/nci-60/default.htm.
Compounds with GIPRCNT values below 10 were considered active. Activity score was based on GIPRCNT using the following formula: […]
Score is 0 for GIPRCNT values of 100 or above, 50 for GIPRCNT values of 0, and 100 for GIPRCNT values of -100.
`CNC(=O)c1cc(Oc2ccc(CC(=O)Nc3cc(C(C)(C)C)nn3C)cc2)ccn1`: the growth is 77.1% (inactive).

The same experiment, now with this note: 10 µM.
On to `CNC(=O)c1cc(Oc2ccc(CC(=O)Nc3cc(C(C)(C)C)nn3C)cc2)ccn1`, for which the growth is 93.2% (inactive).

The same experiment, now with this note: 10 µM unless noted.
On to `O=C(CN1CCOCC1)N1CCOCC1`, for which the growth is 68% (inactive) and 80% (inactive).
On the same count and under the same terms, to `O=C(CCc1ccc(O)cc1)N/N=C/c1cc(Br)ccc1O` belongs 19.5% (inactive); to `CC(C(=O)O)n1cc(C#N)c(=O)[nH]c1=O` (stereo not given), 81.3% (inactive) and 82.4% (inactive).
On the same count and under the same terms, to `CCOc1ccc2c(S(=O)(=O)O)cccc2c1[N+](=O)[O-]` belongs 71.5% (inactive) and 79.1% (inactive).
On the same count and under the same terms, to `CCCCCCCCCCCCOc1ccccc1C=O` belongs 65.1% (inactive); to `CC1=CCC2CC1C2(C)C` (stereo not given), 89% (inactive) and 96.1% (inactive).
Consider `CCN(CC)CCNc1ccc(C)c2sc3ccccc3c(=O)c12` (tested in a mixture with another compound), for which the growth is -4.88% (active) and 2.67% (active).
For `CN1CCN(C2CCN(C(=O)Nc3cc(Oc4ccc(NC(=O)C5(C(=O)Nc6ccc(F)cc6)CC5)c(F)c4)ccn3)CC2)CC1`, the growth was -61.7% (active) and 92.4% (inactive).
For `CC(=O)Oc1cc(C(=O)O)cc(OC(C)=O)c1OC(C)=O`, the growth is 96.7% (inactive) and 98.2% (inactive).
For `O=Nc1ccc(O)cc1`, the growth was 90.7% (inactive) and 62.9% (inactive).
As for `CC(C)Cc1ccc(C(C)C(=O)NCc2ccc(Cn3c(=O)sn(CCCCl)c3=O)cc2)cc1` (stereo not given), the growth is 77% (inactive) and -100% (active).
As to `CCN(CC)CCNc1cc(-c2cccc(OC(F)(F)F)c2)nc2ccc(N3CCCC3)cc12`, the growth was 10.4% (inactive) and -12.9% (active) and 29.7% (inactive).
Same read-out and setting: to `Cc1n[nH]c(=O)n(/N=C\c2c[nH]c3ccccc23)c1=O` belongs 60.6% (inactive).
With `COc1cc2nc(N3CCC[C@@H](NC(=O)C4COc5ccccc5O4)C3)nc(N)c2cc1OC` (stereo not given in full), the growth was 85.7% (inactive) and 65.2% (inactive).
Consider `CO/N=C/C=C\C(=O)N/C=C/C[C@H]1/C=C/[C@H](O)/C=C\C=C\c2cccc(O)c2C(=O)O1`, for which the growth was 14.2% (inactive) and -7.71% (active).
Still for that read-out and setting: to `S=C1SCN(Cc2ccccc2)CN1Cc1ccccc1` belongs 26.7% (inactive).
On the same count and under the same terms, to `O=C(Oc1cccc(OC(=O)c2ccccc2)c1)c1ccccc1` belongs 50.4% (inactive) and 90.9% (inactive); to `COC(=O)/C=C/c1cc(O)c2c(c1)C(C(=O)OC)C(c1ccc(O)c(O)c1)O2` (stereo not given), 38.1% (inactive) and 40.4% (inactive); to `OCCN1CCN(CCCN2c3ccccc3Sc3ccc(Cl)cc32)CC1`, 36.1% (inactive) and 45.1% (inactive).
On the same count and under the same terms, to `Oc1c(Cl)cc(Cl)cc1Sc1cc(Cl)cc(Cl)c1O` belongs 73.2% (inactive) and 36.9% (inactive) and 85.2% (inactive); to `CNC(=O)c1cccnc1`, 84.8% (inactive); to `Oc1ccccc1/C=N\NC(=S)N/N=C/c1ccccc1O`, 12.4% (inactive) and 15.5% (inactive).
Consider `COc1ccccc1NC(=O)OCC#CCOC(=O)Nc1ccccc1OC`, for which the growth is 71.4% (inactive) and 80.2% (inactive).
Consider `CCOc1ccc2cc(-c3nn(CC4CCNCC4)c4ncnc(N)c34)ccc2c1`, for which the growth was 68.8% (inactive) and 45.7% (inactive).
On the same count and under the same terms, to `CCNC(=O)Nc1ccc(-c2nc3c(c(N4CCOC[C@@H]4C)n2)CCN(C2COC2)C3)cc1` belongs 21.8% (inactive) and -6.18% (active).
On the same count and under the same terms, to `c1ccc(NCc2ccc3c(c2)OCO3)cc1` belongs 78.7% (inactive) and 83% (inactive).
Still for that read-out and setting: to `Nc1ccccc1Nc1ccccc1` belongs 45.3% (inactive) and 49.6% (inactive).
As for `O=S1(=O)CC(Br)C(Br)C1` (stereo not given), the growth was 64.9% (inactive) and 77% (inactive).
Turning to `O=C(Cc1cccc2ccccc12)N/N=C/c1ccc2c(c1)CCC2`, the growth was 63.3% (inactive).
Still for that read-out and setting: to `O=C(N/N=C/c1ccccc1)N/N=C/c1ccccc1` belongs 92.4% (inactive) and 102% (inactive).
For the molecule `CCOC(=O)c1sc(N)nc1-c1ccccc1`, the growth is 85.4% (inactive).
For `O=C(Nc1cccc(-n2ccc3c(NC(=O)c4ccccc4)nccc32)c1)c1ccc(Cl)c(C(F)(F)F)c1`, the growth was 7.05% (active) and 75.7% (inactive).
Take `Cn1c(SSc2ccc(-c3cccnc3)n2C)ccc1-c1cccnc1`: the growth was 95.8% (inactive) and 104% (inactive).
For the molecule `O=C1c2ccccc2C(=O)N1/N=C/c1ccc2c(c1)OCO2`, the growth is 81.2% (inactive).
`CC(C)Cc1ccc(C(C)C(=O)NCc2ccc(Cn3c(=O)sn(CCCI)c3=O)cc2)cc1` (stereo not given): the growth is 70.3% (inactive) and -100% (active).
On the same count and under the same terms, to `Cc1cccc(/C=C\C(=O)c2ccccc2)c1` belongs 67.3% (inactive) and 82.2% (inactive).
On the same count and under the same terms, to `OCCN1CCN(CCO)CC1` belongs 81.9% (inactive) and 89.7% (inactive) and 86.7% (inactive).

The same experiment, now with this note: 30 µM.
For the molecule `CNC(=O)c1cc(Oc2ccc(CC(=O)Nc3cc(C(C)(C)C)nn3C)cc2)ccn1`, the growth was 113% (inactive).
